Results: the supplement of paper PMC10338343
± gives the standard deviation.

Key:
[1] = system: MILI (PIWIL2) piRISC loaded with L1MC piRNA (26 nt); experiment: pre-steady-state target cleavage rate (min^-1); guide: L1MC piRNA 5'p-UAACUAAAUACUAUGCAAGCUGUAGG; higher = faster piRNA-guided slicing of the target;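 further: 1 nM active piRISC with 0.1 nM target library at 33 °C single turnover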
Summary of the method: (§1)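 Cleave-'n-Seq measured uncleaved targets by sequencing after a transcribed, DNA-blocked target RNA library […] was mixed with 1 nM active affinity-purified piRISC holding one synthetic guide, with or without 500 nM GTSF1 partner protein, at 33 °C in HEPES–potassium acetate buffer for 0–8 or 0–960 min. Counts were normalised to depth and to weakly complementary targets, three trials were pooled, and k3 was capped at 0.0001 min^-1. A burst-and-steady-state fit gave the pre-steady-state cleavage rate.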

[2] = system: EfPiwi piRISC loaded with L1MC piRNA (26 nt); experiment: pre-steady-state target cleavage rate (min^-1); auxiliary factor: 500 nM Ephydatia muelleri Gtsf1; guide: L1MC piRNA 5'p-UAACUAAAUACUAUGCAAGCUGUAGG; MIWI and MILI are mouse PIWI proteins and EfPiwi is from a freshwater sponge; tags in brackets are library labels; higher = faster piRNA-guided slicing of the target
Summary of the method: as §1

[3] = auxiliary factor: 500 nM mouse GTSF1
[4] = auxiliary factor: none (no GTSF1)

Sequence	pre-steady-state target cleavage rate [1, 3]	pre-steady-state target cleavage rate [1, 4]	pre-steady-state target cleavage rate [2]
UCCUGGAUGUCCUUGCCUAGUAUUUAGUUA	0.0522 ± 0.0084	0.00452 ± 0.002	0.00345 ± 0.002
UCCUGCUACAGCAUGCAUAGUAUUUAGUUA	0.353 ± 0.022	0.00853 ± 0.003	0.0124 ± 0.0037
UCCUGGAACAGCAUGCAUUGUAUUUAGUUA	0.204 ± 0.016	0.00901 ± 0.0024	0.00504 ± 0.002
UCCUGGUACAGCUUGCAUAGUAGUUAGUUA	0.2 ± 0.034	0.00513 ± 0.0028	0.00515 ± 0.0021
UCCUGGAUGUCCUUGCACAGUAUUUAGUUA	0.145 ± 0.028	0.00389 ± 0.0023	0.00454 ± 0.0024
UCCUGCUACAGCUUGCAUUGUAUUUAGUUA	0.248 ± 0.022	0.0081 ± 0.0028	0.00662 ± 0.0024
UCCUGGAUCAGUUUGCAUAGUAUUUAGUUA	0.24 ± 0.02	0.0104 ± 0.0027	0.128 ± 0.021
UCCUGCUACAGCUAGCAUAGUUUUUAGUUA	0.0836 ± 0.014	0.00345 ± 0.0024	0.00472 ± 0.0016
UCCUGGUACAGCAUGCAUAGUAAUUAGUUA	0.193 ± 0.025	0.013 ± 0.0032	0.00882 ± 0.0034
UCCUGGAUGUCCUUGCAUAGUAUUUAGUAUA	0.191 ± 0.03	0.00617 ± 0.0026	0.00442 ± 0.0031
UCCUGGAACAGCAUGCAUAGUUUUUAGUUA	0.0418 ± 0.011	0.00553 ± 0.0023	0.00387 ± 0.0016
UCCUGGAACAGCUUGCAUAGUAUUUAGUUU [g2:g23:cont:t1U]	0.278 ± 0.02	0.0155 ± 0.0044	0.0156 ± 0.0055
UCCUGGAUGACCUUGCAAAGUAUUUAGUUA	0.0397 ± 0.011	0.00372 ± 0.0031	0.00391 ± 0.0037
UCCUGCAUGAGCUUGCAUAGUAUUUAGUAA	0.234 ± 0.024	0.00554 ± 0.0022	0.0061 ± 0.0025
UCCUGGAACAGCUUGCAUAGAAUUUAGUUA	0.0554 ± 0.01	0.00299 ± 0.0027	0.0051 ± 0.0017
UCCUGCUACUGCUUGCAUAGAAUUUAGUUA	0.045 ± 0.0093	0.00256 ± 0.002	0.00563 ± 0.002
UCCUGGAACCGCUUGCAUAGUAUUUAGUUA	0.265 ± 0.015	0.0108 ± 0.002	0.0172 ± 0.0054
UCCUGGAACAGCUAGCAAAGUAUUUAGUUA	0.11 ± 0.013	0.00729 ± 0.002	0.00366 ± 0.0025
